Data reported in PubChem BioAssay AID463187 (University of Pittsburgh Molecular Library Screening Center, 2010).
The campaign covered roughly 220,000 compounds. About 1,500 (0.68%) were called active.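 The calls were made as follows: active = Hck-Nef kinase inhibition above about 50% (limit read from the data); inactive = inhibition below that limit.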 The sample as a whole holds a higher share of actives than the screen did.

molecular target: Tyrosine-protein kinase HCK (Homo sapiens) (UniProt P08631); test: inhibitors of Nef-activated human Hck kinase, primary screen, biochemical, Z-Lyte FRET, 384-well, Hck-YEEI (AID 463187); details: Recombinant Hck-YEEI plus Nef, Z-Lyte FRET kinase assay; at 20 µM; hits give high values;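 also: 0% = DMSO with Hck plus Nef and 100% = Hck alone without Nef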
Sequence (P08631 whole entry, looked up): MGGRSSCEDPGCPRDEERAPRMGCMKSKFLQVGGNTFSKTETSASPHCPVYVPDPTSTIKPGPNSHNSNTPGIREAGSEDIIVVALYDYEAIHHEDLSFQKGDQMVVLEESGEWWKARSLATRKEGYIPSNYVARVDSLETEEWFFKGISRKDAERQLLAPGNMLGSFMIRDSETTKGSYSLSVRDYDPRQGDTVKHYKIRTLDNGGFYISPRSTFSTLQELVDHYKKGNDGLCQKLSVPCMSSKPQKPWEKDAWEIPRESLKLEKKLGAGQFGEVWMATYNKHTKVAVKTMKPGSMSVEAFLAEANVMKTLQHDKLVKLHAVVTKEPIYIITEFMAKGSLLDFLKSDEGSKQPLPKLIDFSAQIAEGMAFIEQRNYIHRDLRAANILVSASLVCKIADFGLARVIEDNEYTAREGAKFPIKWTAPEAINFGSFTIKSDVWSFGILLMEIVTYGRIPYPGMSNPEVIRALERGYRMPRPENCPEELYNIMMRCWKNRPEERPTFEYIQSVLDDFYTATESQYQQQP

inhibition, active:
COCCCn1c(-c2cccs2)nc2nc3ccccc3nc21 67.9%
O=C(Nc1ccncc1)c1cc(-c2ccccn2)nc2ccc(Br)cc12 81.4%
COC(=O)Cc1cc(=O)oc2c(C)c(O)ccc12 58.3%
Cc1ccc(SC(CC(=O)c2ccc(C(C)(C)C)cc2)C(=O)O)cc1 (stereo not given) 73.6%
CCCCN(CCCC)CC(O)Cn1c2ccccc2c(=O)c2ccccc21 (stereo not given) 119%
CN(C)S(=O)(=O)c1cccc(-c2nn(-c3ccccc3)cc2/C=C2\SC(=S)N(CC(=O)O)C2=O)c1 56.2%
O=C(CSc1cccc2cccnc12)N/N=C/c1cccnc1 51.3%
CN(C(=O)COC(=O)c1cc(-c2ccco2)nc2ccccc12)C1CCS(=O)(=O)C1 (stereo not given) 65.3%
O=C1Oc2ccccc2C(=O)/C1=C/c1ccccc1O 80.6%
Cc1ccc(-c2cc(C(=O)NCc3cn(C)nc3C)c3cc(Br)ccc3n2)cc1 50.4%
CC(C)(C)OC(=O)NCCCCCC(=O)N/N=C/c1coc2ccccc2c1=O 76.3%
Clc1ccc2c(c1)C1=C(C(c3ccncc3)O2)C(c2ccc(Br)cc2)n2ncnc2N1 (stereo not given) 83.6%
O=C(Cc1ccccc1)Nc1cccc(C(=O)N/N=C/c2ccco2)c1 54.9%
CCOc1ccccc1C1C(C(=O)OC)=CN(C)C=C1C(=O)OC 71.8%
Cc1c(C(=O)Nc2ccccc2Cl)oc2ccc(S(=O)(=O)N3CCC4(CC3)OCCO4)cc12 74.2%
O=C1CSC(=S)N1/N=C/c1ccc(O)c([N+](=O)[O-])c1 118%
CCN(CC)c1ccc2cc(C(=O)O)c(=O)oc2c1 179%

inhibition, inactive:
CCOc1ccc(-c2n[nH]c(C)c2-c2ccccn2)c(O)c1 -15.5%
Cc1ccc(-n2ncc3c(=O)n(-c4ccc(C)c(C)c4)c(-c4ccco4)nc32)cc1 -0.384%
Cc1ccc(CN(C)CC(=O)Nc2cccc([N+](=O)[O-])c2)o1 -2.63%
COc1ccccc1N(C)S(=O)(=O)c1ccc(C(=O)NC2CCCCCC2)cc1 0.492%
CCC(CC)C(=O)Nc1ccc(S(=O)(=O)Nc2nccs2)cc1 15.9%
O=C(NCc1csc(-c2cccs2)n1)C1CC1 -1.15%
Cc1nnc(SCC(=O)NNC(=O)c2ccc(Cl)cc2)n1CC1CCCO1 (stereo not given) 22.1%
COC(=O)CN1C(=S)N(c2ccccc2)C(=O)C1CC(=O)Nc1ccc(Cl)cc1 (stereo not given) 2.46%
Cc1ccc2nc(-c3cccc(Br)c3)cc(C(=O)Nn3cnnc3)c2c1 -7.45%
COc1cccc(CNC(=O)CCC2CCCN(C(=O)c3ccoc3C)C2)c1 (stereo not given) 1.1%
O=C(N/N=C/c1ccco1)c1ccc(C(=O)N/N=C/c2ccco2)o1 -0.711%
CCOC(=O)COc1cc(O)c2c(=O)cc(-c3ccccc3)oc2c1 20.1%
COc1cccc(/C=C2\SC(=N)N(c3ccc(F)cc3)C2=O)c1 26.2%
CC(C)Cn1cnc2c1c(=O)n(CC(O)c1ccccc1)c(=O)n2CC(C)C (stereo not given) 1.05%
O=C(N/N=C/c1coc2ccccc2c1=O)c1cc2ccccc2o1 49.1%
CCC1=NN2C(=N)/C(=C/c3cc(C)n(-c4ccccc4)c3C)C(=O)N=C2S1 15.3%
Cc1cc(=O)[nH]c(S)c1C#N -0.332%
C/C=C/C(=O)Nc1nnc(C(C)C)s1 6.42%
COc1ccc(NC(=O)c2oc3ccc(S(=O)(=O)N4CCOCC4)cc3c2C)cc1 -8.31%
CC(=O)NC1C(OCc2ccccc2)OC(COC(C)=O)C(OC(C)=O)C1OC(C)=O (stereo not given) 0.438%
CCNC(=S)NNC(=O)c1ccc2ncccc2c1 27.6%
Cc1ccc(CSCC(N)C(=O)O)cc1 (stereo not given) 1.34%
CC(=O)NC(=S)NNC(=O)c1ccc(Br)cc1 -1.36%
Cc1ccc(-n2c(C)cc(/C=N/Nc3ccc([N+](=O)[O-])cn3)c2C)c(C)c1 0.189%
O=C(COC(=O)c1ccccc1NC(=O)c1ccco1)Nc1ccc2c(c1)OC(F)(F)O2 5.95%
Cc1cc(N)n2nc(-c3ccc(C(C)(C)C)cc3)cc2n1 0.862%
COc1ccc(-c2cc3nc(C)c(CCC(=O)NC(C)CCc4ccco4)c(C)n3n2)c(OC)c1 (stereo not given) -1.24%
Cc1cnc(C(=O)N2CCCC(C(=O)c3ccc(C(F)(F)F)cc3)C2)cn1 (stereo not given) 17.7%
CCOC(=O)CSc1nc2ccc(C)cc2[nH]1 10.3%
O=C(O)C1C2C=CC(O2)C1C(=O)NCCc1cccc(Cl)c1 (stereo not given) 15.6%
CC(=O)Nc1cc2ccc(OC(C)=O)cc2oc1=O 23.3%
Cc1cccc(-n2c(SCC(N)=O)nc3c(c2=O)C2(CCCCC2)Cc2ccccc2-3)c1 6.81%
CC1(C)CC(=O)C(C2c3ccccc3S(=O)(=O)c3ccccc32)C(=O)C1 2.74%
CCn1c(NC(=O)c2ccccc2)c(-c2cccs2)c(=O)c2ccccc21 -2.03%
Cc1ccc(NC(=O)CN(C)CC(=O)Nc2cccc(F)c2)cc1[N+](=O)[O-] -0.303%
COC(=O)COc1ccc2oc(=O)cc(C)c2c1 1.26%
Cc1nn(C)cc1CNC(=O)Nc1ccc(Cl)cc1 12.3%
COc1ccccc1N=Cc1c(O)c2ccccc2oc1=O 0.48%
COc1cccc(C(=O)N2CCCC(CCC(=O)NCc3ccc(F)c(F)c3)C2)c1 (stereo not given) 18.6%
CC(C)n1c(CN2CCN(Cc3ccccc3)CC2)nc2ccccc21 5.34%
Cc1cc(C)nc(NNC2=CC(=O)CC(C)(C)C2)n1 22.8%
COCc1cc(C)nc2sc(C(=O)NC3CCCCC3)c(N)c12 1.3%
CCN(CC)c1ccc2cc(C(N)=O)/c(=N\NC(=O)c3ccncc3)oc2c1 -3.77%
Cc1cccc2cc(CN(C(=O)c3cccs3)c3ccccc3)c(=O)[nH]c12 3.68%
CCOC(=O)COc1cc(OCC(=O)OCC)c2c(=O)cc(-c3ccccc3)oc2c1 -0.0489%
CCC(C)(C)NC(=O)CN(Cc1cccs1)C(=O)CNS(=O)(=O)c1ccc(F)cc1 15.6%
O=C(NCC1CCCCC1)c1cc(S(=O)(=O)N2CCCCC2)ccc1N1CCOCC1 19.1%
Cc1nc2nc(SCC(=O)c3ccccc3)[nH]c2cc1Br 16.2%
Brc1ccc(C2=CC(c3ccco3)n3ncnc3N2)cc1 (stereo not given) -4.23%
O=C(CN1C(=O)/C(=C\c2ccccc2F)SC1=S)Nc1nc2ccccc2s1 4.36%
CCOC(=O)c1ccc[n+](CC(=O)Nc2ccccc2OC(F)F)c1 3.79%
CCCNC(=O)N1CCN(C(=O)NCCC)CC1 0.793%
CCc1nnc(NC(=O)/C=C/c2ccc(C)o2)s1 2.58%
Cc1cc(C)c2c(n1)nn1c(N3CCN(c4cccc(Cl)c4)CC3)cc(C)nc21 35.2%
O=C1c2ccccc2NC(c2ccccc2O)N1NS(=O)(=O)c1ccccc1 (stereo not given) 24.7%
Cc1cccn2c(=O)c3cc(C#N)c(=NC(=O)c4cccnc4)n(CC4CCCO4)c3nc12 (stereo not given) 35.1%
O=[N+]([O-])c1ccccc1N/N=C1\CCc2ccccc21 -4.18%
CO/N=C(\N)c1ccc([N+](=O)[O-])cc1 3.14%
COc1ccccc1C(=O)Nn1c(-c2cccs2)nc2ccccc2c1=O 2.4%
Cc1ccc(-c2nn(-c3ccccc3)cc2/C=C/C(=O)Nc2cccc(S(N)(=O)=O)c2)cc1 14.1%
CCc1cccc2c(=O)c(C(=O)NCCCOC)c[nH]c12 -18.3%
Cc1ccc(CN(C(=O)c2sc3ccccc3c2Cl)C2CCS(=O)(=O)C2)cc1 (stereo not given) 3.1%
COc1cc(OC)cc(C(=O)NCC(=O)OCc2csc(-c3ccccc3)n2)c1 3.87%
COc1ccc(C(=O)O/N=C(\N)Cc2ccc(Cl)cc2Cl)cc1OC 3.19%
O=C(CCSCCc1ccccn1)Nc1nccs1 7.74%
Cc1cc(-c2csc(N)n2)c(C)n1-c1ccccc1 7.5%
CCOc1ccccc1Oc1cn[nH]c1-c1ccc(OC)cc1O 26.3%
CC(=O)Nc1ccc(/C(C)=N/NC(=O)CN(c2ccccc2Br)S(C)(=O)=O)cc1 3.92%
O=c1cc(-c2ccccc2)[nH]c2cc(F)ccc12 2.23%
Nc1ccc(-c2nnc(-c3ccc(-c4ccccc4)cc3)o2)cc1 2.48%
O=C(NCc1cccs1)c1cc(-c2ccccn2)nc2ccc(Br)cc12 -19.4%
C=C(C)COc1ccc(-c2n[nH]c(C)c2-c2ccccc2OC)c(O)c1 12.1%
Cc1cc(C(=O)N/N=C/c2ccc(O)c([N+](=O)[O-])c2)c(C)n1-c1ccc(F)cc1 18.7%
CCc1ccc(CNC(=O)C2CCCN(c3nc4ccccc4o3)C2)cc1 (stereo not given) -20.1%
OCCCNc1nccc(-c2cc(Nc3cccc(Cl)c3)ncn2)n1 17.4%
COc1cccc(CN(C)CC(=O)Nc2ccccc2C(=O)Nc2ccccc2)c1 4.04%
CCn1c(SCC(=O)Nc2ccc(S(=O)(=O)Nc3onc(C)c3C)cc2)nnc1-c1ccccc1 0.636%
O=C(NNC(=O)c1cccnc1)Nc1ccccc1 -0.546%
